According to PubChem BioAssay (NCI):
This is part of a sample that, as a whole, favours compounds with a hit. Of some 83,000 tested, about 20% had one in any assay.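 The endpoint reported here, percent growth, reads 100 for growth as untreated, 0 for no net growth and -100 for all cells dead.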 A number with no mark means an inactive call. Calls of active or inactive are those of the source. Rule for the calls: active = growth percent below 10; inactive = the rest.

Experiments:
Assay in all cases: NCI-60 one-dose screen, 48 h (100 = growth as untreated, 0 = no growth, -100 = all killed)
Conditions in all cases: 10 µM unless noted
NCI-H23 lung = test system: NCI-H23 lung
NCI-H226 lung = test system: NCI-H226 lung
NCI-H322M lung = test system: NCI-H322M lung
HOP-62 NSCLC = test system: HOP-62 NSCLC
NCI-H460 lung = test system: NCI-H460 lung
NCI-H522 lung = test system: NCI-H522 lung
A549/ATCC NSCLC = test system: A549/ATCC NSCLC
786-0 renal = test system: 786-0 renal
COLO 205 colon = test system: COLO 205 colon
DU-145 prostate = test system: DU-145 prostate
K-562 leukemia = test system: K-562 leukemia
MDA-MB-231 breast = test system: MDA-MB-231 breast
SF-268 CNS = test system: SF-268 CNS
SF-295 CNS = test system: SF-295 CNS
SF-539 CNS = test system: SF-539 CNS
UACC-257 melanoma = test system: UACC-257 melanoma
M14 melanoma = test system: M14 melanoma
HCT-15 colon = test system: HCT-15 colon
RXF 393 renal = test system: RXF 393 renal
MALME-3M melanoma = test system: MALME-3M melanoma

| Compound | growth (NCI-H23 lung) | growth (NCI-H226 lung) | growth (NCI-H322M lung) | growth (HOP-62 NSCLC) | growth (NCI-H460 lung) | growth (NCI-H522 lung) | growth (A549/ATCC NSCLC) | growth (786-0 renal) | growth (COLO 205 colon) | growth (DU-145 prostate) | growth (K-562 leukemia) | growth (MDA-MB-231 breast) | growth (SF-268 CNS) | growth (SF-295 CNS) | growth (SF-539 CNS) | growth (UACC-257 melanoma) | growth (M14 melanoma) | growth (HCT-15 colon) | growth (RXF 393 renal) | growth (MALME-3M melanoma) |
| --- | --- | --- | --- | --- | --- | --- | --- | --- | --- | --- | --- | --- | --- | --- | --- | --- | --- | --- | --- | --- |
| O=C(/C=C/c1ccc(Cl)cc1)c1ccccc1 | 109% | 91% | 92.2% | 115% | 107% | 81.1% | 88.9% | 93.7% | 120% | 106% | 66.6% | 119% | 102% | 94.3% | 103% | 102% | 100% | 75.4% | – | – |
| COC(=O)CC1=C(C)/C(=C/c2[nH]c(-c3ccc[nH]3)cc2OC)N=C1C | 6.26% (active) | 24.6% | 18.2% | -10.9% (active) | 4.72% (active) | -74.8% (active) | 9.1% (active) | -2.31% (active) | 9.09% (active) | 24.2% | -23.6% (active) | -14.3% (active) | 22.7% | -46.6% (active) | -4.76% (active) | -8.53% (active) | 7.46% (active) | 3.06% (active) | 8.29% (active) | – |
| COc1cc2c(C#N)n3c(c2cc1OC)C(=O)C(c1ccccc1)Oc1ccccc1-3 (centres undefined) | 20.5% | 21.8% | 85.5% | 53.8% | 66.9% | -32.4% (active) | 11.5% | 48.5% | 80.3% | 72.8% | 29.7% | 64.1% | 43% | 28.4% | 83.5% | 89.3% | 44.7% | 31.5% | – | – |
| CC1(C)OC(=O)C(=Cc2ccccc2Br)C(=O)O1 | 101% | 96.9% | 101% | 106% | 102% | 88.8% | 103% | 103% | 109% | 116% | 87.4% | 109% | 104% | 99.7% | 91.9% | 95.3% | 88% | 88.6% | – | – |
| COc1ccc(/C=N\Nc2ccc([N+](=O)[O-])cn2)cc1OC | 88.4% | 34.7% | 10.8% | 25.4% | 1.43% (active) | 47.9% | 30.3% | 10.2% | 67.5% | 73.7% | 93.7% | -0.447% (active) | 73.3% | 35.4% | 32.1% | 67.6% | 110% | 95.8% | 51.6% | – |
| COc1cc(/C=C/C(=O)c2c(-c3ccc(Cl)cc3)nc3sc(C)nn23)cc(OC)c1OC | 84.3% | 68.3% | 87.5% | 98.8% | 97.2% | -20.1% (active) | 83.8% | 81.4% | 100% | 90.2% | 31.1% | 72.2% | 88.6% | 76.2% | 95.8% | 81.9% | 75.8% | 60.2% | – | – |
| COc1cc(C2=NN(C(C)=O)C(c3ccc(OC(C)=O)cc3OC(C)=O)O2)c(OC(C)=O)c2ccccc12 (centres undefined) | 38% | 27% | 19.6% | 24.3% | 9.82% (active) | -7.78% (active) | 8% (active) | 11.2% | 10.4% | 26.8% | 6.47% (active) | 34.2% | 19.7% | 22.2% | 7.95% (active) | -8.85% (active) | 5.99% (active) | 32.8% | – | – |
| COc1ccc(-c2csc(NC(=O)c3cc(O)c(O)c(O)c3)n2)cc1 | 78.5% | 82.3% | 76.9% | 64.8% | 53.7% | -22.9% (active) | 58.6% | 64.4% | 91.4% | 65.2% | 44.8% | 56% | 54.5% | 73.4% | 62.7% | 87.3% | – | 30.4% | – | – |
| CN1C(=O)C(=Cc2cn(Cc3ccccc3)c3ccc(Br)cc23)C(=O)N(C)C1=O | 105% | 32.3% | 93.8% | 85.8% | 35.1% | 94.4% | 88.5% | 98.2% | 89.6% | 97.1% | – | 105% | 96.7% | 75.8% | 97.5% | 99.1% | 99.8% | 95.4% | 57.6% | 113% |
